Laboratory results as given in PubChem BioAssay (EPA / NIEHS).
“And” between values parts separate entries of the source, which are not always exact repeats. Equal entries are not always repeated. Records with an inconclusive call do not appear. Some compounds were tested as several samples or in several runs, with calls that do not always agree. The source made the active and inactive calls. How the source made its calls, unless noted: active means hit-call score of the fitted dose curve at least 0.9, where 1 is the maximum; inconclusive means response in the unintended direction; inactive means score below 0.9.

Columns and labels:
[1] = target: Cellular tumor antigen p53 (Homo sapiens) (UniProt P04637); test: TOX21_p53_BLA_p2_ratio: Tox21 HCT-116 p53 Agonism Beta-lactamase Assay, Ratio, Phase 2 (AID 2283592)
Sequence of Cellular tumor antigen p53 (Homo sapiens) (P04637 whole entry, looked up): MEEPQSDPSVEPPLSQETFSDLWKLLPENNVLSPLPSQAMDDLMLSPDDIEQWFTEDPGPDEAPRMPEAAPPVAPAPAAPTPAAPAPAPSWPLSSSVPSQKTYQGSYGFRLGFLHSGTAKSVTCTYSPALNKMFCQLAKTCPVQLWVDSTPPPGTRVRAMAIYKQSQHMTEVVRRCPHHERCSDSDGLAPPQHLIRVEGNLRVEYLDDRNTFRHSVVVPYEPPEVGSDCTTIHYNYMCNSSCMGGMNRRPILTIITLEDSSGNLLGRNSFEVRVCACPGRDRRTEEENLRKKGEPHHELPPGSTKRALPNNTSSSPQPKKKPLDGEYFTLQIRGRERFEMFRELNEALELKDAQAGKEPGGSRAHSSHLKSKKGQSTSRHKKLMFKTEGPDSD
Method in brief: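 In this cell-based reporter format, HCT116 cells were dosed with chemicals delivered from DMSO by 217-fold dilution and incubated 16 h at 37C. Emission at 460 and 530 nm after 2 h CCF4-AM loading provided the ratio, fitted upward versus DMSO.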

[2] = TOX21_p53_BLA_p3_viability: Viability Assessment in the Tox21 HCT-116 p53 Agonism Beta-lactamase Assay, Phase 3 (AID 2283593);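 further: cells exposed to compound for 16 h before reading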
Method in brief: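 Cellular ATP was quantified by CellTiter-Glo luminescence, read after 30 min at room temperature. Beforehand, HCT116 cells (4000/well) received compound 5 h post-seeding, 217-fold diluted from DMSO, then incubated 16 h at 37C.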

[3] = target: Cellular tumor antigen p53 (Homo sapiens) (UniProt P04637); test: TOX21_p53_BLA_p3_ratio: Tox21 HCT-116 p53 Agonism Beta-lactamase Assay, Ratio, Phase 3 (AID 2283596)
Method in brief: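 HCT116 p53-bla cells (4000/well) given compound in DMSO (217-fold dilution) after 5 h, incubated 16 h at 37C. CCF4-AM substrate 2 h at room temperature; 460/530 nm emission ratio, gain fitted against DMSO.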

[4] = TOX21_p53_BLA_p4_viability: Viability Assessment in the Tox21 HCT-116 p53 Agonism Beta-lactamase Assay, Phase 4 (AID 2283597);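 further: hits lower the luminescence signal meaning cytotoxicity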
Method in brief: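 We seeded HCT116 p53 reporter cells at 4000/well and waited 5 h. We then added compounds in DMSO at a 217-fold dilution and incubated for 16 h. Viability was read as CellTiter-Glo luminescence after 30 min at RT.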

[5] = TOX21_p53_BLA_p5_viability: Viability Assessment in the Tox21 HCT-116 p53 Agonism Beta-lactamase Assay, Phase 5 (AID 2283600)
Method in brief: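 Compounds, pinned from DMSO at 217-fold dilution, were left on the cells for 16 h. The viability endpoint was ATP content measured by CellTiter-Glo luminescence, where falling signal reflects cytotoxicity.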

[6] = target: Cellular tumor antigen p53 (Homo sapiens) (UniProt P04637); test: TOX21_p53_BLA_p4_ratio: Tox21 HCT-116 p53 Agonism Beta-lactamase Assay, Ratio, Phase 4 (AID 2283601)
Method in brief: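 Signal is the blue/green (460nm/530nm) ratio of cleaved versus uncleaved CCF4-AM substrate, read after 2 h substrate loading. Cells were HCT116 carrying the p53-responsive beta-lactamase reporter, dosed 16 h at 37C, 5% CO2; CellTiter-Glo measured in parallel.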

[7] = target: Cellular tumor antigen p53 (Homo sapiens) (UniProt P04637); test: TOX21_p53_BLA_p5_ratio: Tox21 HCT-116 p53 Agonism Beta-lactamase Assay, Ratio, Phase 5 (AID 2283599)
Method in brief: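 Beta-lactamase reporter ratio (blue 460 nm over green 530 nm, 405 nm excitation) after 2 h CCF4-AM loading, in HCT-116 cells exposed 16 h at 37 C to compounds pinned at 217-fold dilution. Increases relative to DMSO baseline scored.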

[8] = CCTE_Padilla_ZF_144hpf_TERATOSCORE: (Legacy) CCTE's 144 Hour Post-fertilization zebrafish Assay Teratoscore, Padilla Lab (AID 2283679; active means hit-call score of the fitted dose curve at least 0.9, where 1 is the maximum; inactive means score below 0.9;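 further: zebrafish embryos with chorions exposed by immersion from 6-8 hpf to 5 dpf with daily renewal; teratogenicity score from eye scoring of death hatching and malformations at 144 hpf; higher score means more developmental defects relative to DMSO baseline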)
Method in brief: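 Larvae scored by eye at 144 hpf for death, hatching and malformations after a day in clean Hanks'. Before that, daily-renewed exposure at 80 uM (0.4% DMSO, 26C) from roughly 6-8 hpf through 5 dpf, 4 embryos per chemical.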

[9] = CCTE_Shafer_MEA_dev_firing_rate_mean: CCTE's Neural Network Formation Assay for Mean Firing Rate, Shafer Lab (AID 2284031; active means hit-call score of the fitted dose curve at least 0.9, where 1 is the maximum; inactive means score below 0.9;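 further: curve fitted for loss of firing so AC50 reflects decreased mean firing rate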)
Method in brief: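 Rat primary cortical neurons were seeded on multielectrode arrays and treated from plating through day 12, with redosing at each feed. Spontaneous spiking was recorded four times; mean firing rate AUC was fitted downward against DMSO.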

[10] = CCTE_Shafer_MEA_dev_per_burst_spike_percent: CCTE's Neural Network Formation Assay for Percent of Spikes in a Burst, Shafer Lab (AID 2284032; active means hit-call score of the fitted dose curve at least 0.9, where 1 is the maximum; inactive means score below 0.9;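 further: fitted as a decrease in burst spike percentage below DMSO baseline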)
Method in brief: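 Rat primary cortical neurons on 16-electrode MEA wells, dosed from plating day 0 for 12 days with renewal on DIV 5 and 9; spikes-in-bursts percentage averaged over bursting electrodes, collapsed as AUC across days 5, 7, 9, 12; loss direction versus DMSO.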

[11] = CCTE_Shafer_MEA_dev_active_electrodes_number: CCTE's Neural Network Formation Assay for Number of Active Electrodes, Shafer Lab (AID 2284040);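 further: potency for loss of active electrodes versus DMSO so lower counts are hits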
Method in brief: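 Primary rat cortical neurons on 16-electrode MEA wells, exposed from day 0 through day 12 with compound renewed at DIV 5 and 9 feeds. Active electrodes (mean firing ≥5 spikes/min) counted at DIV 5, 7, 9, 12; trapezoidal AUC across days, loss-of-signal versus DMSO.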

[12] = CCTE_Shafer_MEA_dev_burst_rate: CCTE's Neural Network Formation Assay for Burst Rate, Shafer Lab (AID 2284042; active means hit-call score of the fitted dose curve at least 0.9, where 1 is the maximum; inactive means score below 0.9;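 further: potency for loss of burst rate below DMSO control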)
Method in brief: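 Cells plated, treated day 0; recorded DIV 5, 7, 9, 12; fed and re-treated DIV 5, 9. Endpoint: bursts per recording time, active-electrode well mean, trapezoidal AUC, fitted in decreasing direction against DMSO baseline.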

[13] = CCTE_Shafer_MEA_dev_bursting_electrodes_number: CCTE's Neural Network Formation Assay for Number of Bursting Electrodes, Shafer Lab (AID 2284043);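 further: potency is for loss of bursting electrodes relative to DMSO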
Method in brief: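 Read-out is the per-well number of electrodes bursting at least once every 2 minutes, recorded on days 5, 7, 9 and 12 and collapsed by trapezoidal area under the curve. Cultures were primary rat cortical neurons on MEA plates, treated continuously from plating.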

[14] = CCTE_Shafer_MEA_dev_per_burst_interspike_interval: CCTE's Neural Network Formation Assay for Burst Interspike Interval, Shafer Lab (AID 2284044; active means hit-call score of the fitted dose curve at least 0.9, where 1 is the maximum; inactive means score below 0.9;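 further: potency for a decrease of within-burst interspike interval below DMSO level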)
Method in brief: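 Readout is the average time between spikes inside single-electrode bursts, taken as a well mean across bursting electrodes. Cortical neurons from rat developed networks on MEA plates under continuous 12-day exposure; recordings on days 5, 7, 9 and 12 were integrated by trapezoidal AUC.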

[15] = CCTE_Shafer_MEA_dev_burst_duration_mean: CCTE's Neural Network Formation Assay for Mean Burst Duration, Shafer Lab (AID 2284045; active means hit-call score of the fitted dose curve at least 0.9, where 1 is the maximum; inactive means score below 0.9)
Method in brief: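 Read-out: average first-to-last-spike interval within single-electrode bursts, averaged over bursting electrodes per well, then summarised as area under the curve across days 5, 7, 9 and 12. Developing rat cortical networks were exposed from day 0.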

[16] = CCTE_Shafer_MEA_dev_interburst_interval_mean: CCTE's Neural Network Formation Assay for Mean Interburst Interval, Shafer Lab (AID 2284046; active means hit-call score of the fitted dose curve at least 0.9, where 1 is the maximum; inactive means score below 0.9;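 further: well-mean interburst interval of bursting electrodes as AUC over four recording days; curve fitted for decrease in interburst interval relative to DMSO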)
Method in brief: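 Developing rat cortical networks on 48-well MEAs receive compound from the day of plating. Burst intervals from each active electrode are averaged per well, and AUC over the recording days is fitted in the negative direction against DMSO.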

[17] = CCTE_Shafer_MEA_dev_inter_network_spike_interval_mean: CCTE's Neural Network Formation Assay for Mean Inter-network Spike Interval, Shafer Lab (AID 2284047; active means hit-call score of the fitted dose curve at least 0.9, where 1 is the maximum; inactive means score below 0.9;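 on AC50: potency for a decrease in mean inter-network spike interval below DMSO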)
Method in brief: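 Rat cortical cultures, 1.5 x 10^5 cells/well on 48-well MEA plates; continuous exposure days 0–12, medium and compound refreshed DIV 5, 9. Mean time between consecutive network-spike peaks; AUC across DIV 5/7/9/12; DMSO baseline, negative fitting direction.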

[18] = CCTE_Shafer_MEA_dev_network_spike_number: CCTE's Neural Network Formation Assay for Number of Network Spikes, Shafer Lab (AID 2284048; active means hit-call score of the fitted dose curve at least 0.9, where 1 is the maximum; inactive means score below 0.9;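 further: fit as a loss of signal meaning fewer network spikes than DMSO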)
Method in brief: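 Developing networks of primary rat cortical neurons are treated over 12 days starting at plating, with media and compound fully replaced on DIV 5 and 9. Network spike counts from four recording days are integrated as trapezoidal AUC.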

[19] = CCTE_Shafer_MEA_dev_network_spike_peak: CCTE's Neural Network Formation Assay for Mean Number of Electrodes in Network Spike, Shafer Lab (AID 2284049; active means hit-call score of the fitted dose curve at least 0.9, where 1 is the maximum; inactive means score below 0.9;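 further: fitted for loss of signal meaning fewer electrodes in network spikes than DMSO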)
Method in brief: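 Rat cortical primary culture, 1.5 x 10^5 cells/well, 48-well MEA (16 electrodes/well). Dosing day 0 through DIV 12, full media/compound exchange DIV 5, 9. AxIS adaptive spike detection; AUC over days 5/7/9/12; loss-of-signal vs DMSO.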

[20] = CCTE_Shafer_MEA_dev_spike_duration_mean: CCTE's Neural Network Formation Assay for Mean Spike Duration, Shafer Lab (AID 2284051; active means hit-call score of the fitted dose curve at least 0.9, where 1 is the maximum; inactive means score below 0.9;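 further: mean network spike duration pooled as area under curve over DIV 5 to 12 recordings; potency for a decrease in mean network spike duration versus DMSO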)
Method in brief: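 Readout is the average length of network spikes, clustered firing across electrodes, summed over DIV 5, 7, 9 and 12 as area under the curve. Neurons from rat cortex developed networks on MEA plates under continuous 12-day exposure.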

[21] = CCTE_Shafer_MEA_dev_network_spike_duration_std: CCTE's Neural Network Formation Assay for Standard Deviation of Network Spike Duration, Shafer Lab (AID 2284052; active means hit-call score of the fitted dose curve at least 0.9, where 1 is the maximum; inactive means score below 0.9;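 further: area under curve of spike duration SD across recording days 5 to 12; hits are decreases in network spike duration SD versus DMSO vehicle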)
Method in brief: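 Read-out is the trapezoidal area-under-the-curve across recordings made on days 5, 7, 9 and 12, fitted in the negative direction against DMSO baseline. Neurons were primary rat cortical cells treated from day 0, with treatment renewed at each feed.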

[22] = CCTE_Shafer_MEA_dev_per_network_spike_spike_number_mean: CCTE's Neural Network Formation Assay for Mean Number of Spikes in a Network Spike, Shafer Lab (AID 2284053; active means hit-call score of the fitted dose curve at least 0.9, where 1 is the maximum; inactive means score below 0.9;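 further: fitted as decrease in spikes per network spike relative to DMSO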)
Method in brief: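 Continuous twelve-day exposure of developing rat cortical networks grown over 16 microelectrodes per well; spontaneous firing is captured at four time points, and the per-network-spike spike number is integrated over development by trapezoidal AUC.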

[23] = CCTE_Shafer_MEA_dev_per_network_spike_spike_percent: CCTE's Neural Network Formation Assay for Percent of Spikes in a Network Spike, Shafer Lab (AID 2284054; active means hit-call score of the fitted dose curve at least 0.9, where 1 is the maximum; inactive means score below 0.9)
Method in brief: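 Rat primary cortical cultures, 1.5 x 10^5 cells/well on MEA. Continuous compound exposure d0–12, medium/compound renewed DIV 5, 9. Network-spike spike % (0.05 s peak window), AUC over 4 recordings, DMSO baseline.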

[24] = CCTE_Shafer_MEA_dev_LDH: CCTE's Lactate Dehydrogenase Assay for Cytotoxicity in the Neural Network Formation Assay, Shafer Lab (AID 2284068);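 further: exposure for twelve days from plating with re-dosing on DIV 5 and 9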
Method in brief: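 Cytotoxicity companion to network-formation recordings: rat cortical neurons received compound over 12 days of development, re-dosed at DIV 5 and 9 feeds. Viability was inferred from LDH enzyme activity relative to DMSO.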

[25] = CCTE_Shafer_MEA_dev_AB: CCTE's Alamar Blue Assay for Cytotoxicity in the Neural Network Formation Assay, Shafer Lab (AID 2284083);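 further: resazurin reduction fluorescence as viability of cultured neurons; twelve days of exposure from plating with re-dosing on DIV 5 and 9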
Method in brief: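 Fluorescent resazurin reduction serves as the viability read-out, with DMSO as negative control and baseline. Cells were primary rat cortical neurons grown on MEA plates and dosed from day 0 to day 12, treatment renewed on DIV 5 and 9.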

[26] = CCTE_Shafer_MEA_dev_mutual_information_norm: CCTE's Neural Network Formation Assay for Mutual Information Normalization, Shafer Lab (AID 2284091; active means hit-call score of the fitted dose curve at least 0.9, where 1 is the maximum; inactive means score below 0.9;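 further: mutual information between electrodes summarised as area under curve across four recording days; potency is for a decrease in mutual information relative to DMSO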)
Method in brief: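 Developing rat cortical networks on 16-electrode MEA wells are treated throughout formation (DIV 0–12). Shared electrode information is recorded four times, converted to area-under-curve, and fitted for decreases against DMSO vehicle.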

[27] = CCTE_Shafer_MEA_dev_correlation_coefficient_mean: CCTE's Neural Network Formation Assay for Mean Correlation Coefficient, Shafer Lab (AID 2284093; active means hit-call score of the fitted dose curve at least 0.9, where 1 is the maximum; inactive means score below 0.9;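 further: well mean pairwise spike train correlation integrated as AUC over recording days 5 to 12; potency fitted for loss of correlation relative to DMSO vehicle wells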)
Method in brief: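 Read-out: well-mean correlation coefficient of spike trains between electrode pairs, collapsed over four recording days as trapezoidal area-under-the-curve. Developing rat cortical neuron networks grown on MEAs received test chemical continuously from plating.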

Measured: AC50

CCCC(CC)CCCCCCCN (stereo not given)
active: [2] 81 µM | [3] 79.2 µM
inactive: [1] | [4] | [5] | [6]

COc1ccccc1C=CC=O
inactive: [1] | [2] | [3] | [4] | [7] | [6]

C[N+]12CCC(CC1)C(OC(=O)C(O)(c1ccccc1)c1ccccc1)C2 (stereo not given)
inactive: [1] | [2] | [3] | [4] | [6]

CO[C@@H]1[C@@H](OC(N)=O)[C@@H](O)[C@H](Oc2ccc3c(O)c(NC(=O)c4ccc(O)c(CC=C(C)C)c4)c(=O)oc3c2C)OC1(C)C
inactive: [1] | [2] | [3] | [4] | [5]

CCN(C=O)CC
inactive: [1] | [2] | [3] | [4] | [5]

COc1ccccc1OC(=O)Oc1ccccc1OC
inactive: [1] | [2] | [3] | [4] | [6]

CC[C@H](C)C(=O)O[C@H]1CCC=C2C=C[C@H](C)[C@H](CC[C@@H]3C[C@@H](O)CC(=O)O3)[C@H]21
inactive: [1] | [2] | [3] | [4] | [5] | [6] | [15] | [17]
active: [8] 8.02 nM and 2.39 nM | [9] 1.41 µM and 8.96 µM | [10] 1.4 µM and 2.83 µM | [11] 1.15 µM and 875 nM | [12] 253 nM and 2.69 µM | [13] 924 nM and 911 nM | [14] 3.11 µM and 8.52 µM | [16] 3.03 µM and 2.52 µM | [17] 0.696 µM | [18] 71.9 nM and 226 nM | [19] 960 nM and 912 nM | [20] 1.05 µM and 983 nM | [21] 665 nM and 700 nM | [22] 940 nM and 915 nM | [23] 277 nM and 554 nM | [24] 0.215 µM | [25] 687 nM and 2.01 µM | [26] 353 nM and 881 nM | [27] 571 nM and 928 nM

CN1[C@@H]2CC[C@H]1CC(OC(c1ccccc1)c1ccccc1)C2 (stereo not given in full)
inactive: [1] | [2] | [3] | [4] | [5] | [6]

CC(CCc1ccc(O)cc1)NCCc1ccc(O)c(O)c1 (stereo not given)
inactive: [1] | [2] | [3] | [4]
active: [6] 43.6 µM
